An excerpt weighted towards active compounds, which were near 2.2% of everything screened.
B2AR arrestin: qHTS assay of beta-arrestin-biased ligands of beta2-adrenergic receptor | hit rate 0.02% among 330,000 | beta-arrestin recruitment to beta2AR, cell-based reporter | Beta-2 adrenergic receptor (Homo sapiens), P07550 | Potency, µM (series often up to 46.1 µM), without a hit: at the highest dose activation, actives largely listed as activators | AID 492947, 2010;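 further: potency means the concentration at half of the fitted maximal effect; 0% = DMSO controls and full agonism = EC100 isoproterenol or metaproterenol; nearly all actives have a fitted effect of over 65% in size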
Target sequence (P07550 whole entry, looked up): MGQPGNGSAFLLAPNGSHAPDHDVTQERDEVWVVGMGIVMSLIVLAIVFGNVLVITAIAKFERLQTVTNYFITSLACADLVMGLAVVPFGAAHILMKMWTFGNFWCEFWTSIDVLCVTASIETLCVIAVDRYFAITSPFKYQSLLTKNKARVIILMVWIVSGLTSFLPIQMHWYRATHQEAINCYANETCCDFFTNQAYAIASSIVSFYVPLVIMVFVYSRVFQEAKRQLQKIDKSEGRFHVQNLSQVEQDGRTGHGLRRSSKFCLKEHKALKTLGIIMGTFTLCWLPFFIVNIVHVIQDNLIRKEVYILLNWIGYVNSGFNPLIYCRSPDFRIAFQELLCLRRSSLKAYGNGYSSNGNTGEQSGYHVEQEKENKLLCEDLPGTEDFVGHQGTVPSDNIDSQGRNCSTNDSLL
Nrf2 block: Nrf2 qHTS screen for inhibitors | Potency, µM (titrated, usually from 46 µM), for inactives: top-dose activity change, negative = inhibition, usual class: inhibitors | A549 ARE-Fluc reporter, luciferase luminescence, 18-24 h | hit rate 2.1% among 360,000; further: potency means the concentration at half of the fitted maximal effect; on the % scale 0 is the no-effect control and ±100 the full control effect; nearly all actives have a fitted effect of over 60% in size
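A549 ARE_Fluc cells (5000/well, 5% FBS OPTI-MEM) pre-incubated 2 h, then treated with compounds 18-24 h at 37C/5% CO2 in concentration-response. CellTiter-Fluor viability read first; BugLite luciferase luminescence after 15 min at room temperature gives Nrf2 activity.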
A549 viability: Nrf2 qHTS screen for inhibitors: counterscreen for cytotoxicity. A549 ARE-Fluc cells, CellTiter-Fluor viability, 18-24 h. Potency, µM (series often up to 46 µM), for the others: top-dose activity change, negative = cytotoxicity, usual class: inhibitors. hit rate 0.16% among 390,000. AID 504648, 2011; further: potency means the concentration at half of the fitted maximal effect; on the % scale 0 is the no-effect control and ±100 the full control effect
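Cytotoxicity counterscreen: CellTiter-Fluor fluorescence was measured in A549 ARE_Fluc cells after 18-24 h of compound exposure in a concentration series. The subsequent BugLite luminescent read reports ARE-luciferase activity.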
Nrf2 ARE act: qHTS of Nrf2 Activators. AID 624171, 2012. Potency, µM (titrated, usually from 46.1 µM), inactives show top-dose activation, usual class: activators. hit rate 0.31% among 410,000. AREc32 ARE-luciferase reporter (MCF7-derived line), luminescence, 24 h; further: potency means the concentration at half of the fitted maximal effect; % of control where 0% means no effect; nearly all actives have a fitted effect of over 65% in size
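Cells of the AREc32 ARE-luciferase line are plated in OPTI-MEM containing 5% FBS and left overnight at 37 deg C. Compounds are pinned in, incubation continues 24 hr, and firefly luciferase signal is then measured.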
miR-21 act: qHTS Assay for Modulators of miRNAs and/orActivators of miR-21; HeLa miR-21 FLuc reporter, luciferase, 48 h; Potency, µM (doses to about 38.3 µM), inactives show top-dose activity change, positive = activation, actives largely listed as activators; 340,000 tested, under 10 active; AID 2288, 2010;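 further: % of control where 0% means no effect; miR-21 action dims this reporter so a rising signal means less miR-21 action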
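Using DMEM plus 10% FBS, HeLa miR-21-FLuc cells are incubated with test compounds (final up to about 40uM) for 48 hours; firefly luciferase signal is then imaged following reagent-mediated lysis.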
Starred values were filed as active, the others as inactive; ? = inconclusive; . = not tested or not shown; [ ] = remark or other dose. The call rests on the fitted dose curve; in most records, active means well fitted curve in the direction sought with a large enough effect; inconclusive means small, poorly fitted or top-dose-only effect, or another doubt; inactive means no such curve, though single readings can be large; an effect the other way counts as inactive or inconclusive.

SMILES	B2AR arrestin	Nrf2 block	A549 viability	Nrf2 ARE act	miR-21 act
Cc1ccc(CNC(=O)c2ccc(Cn3c(=O)c4ccccc4n(CC(=O)Nc4ccc(C)cc4)c3=O)cc2)cc1	.	-8%	-4%	0%	-5%
COc1ccc(-c2nn(C)c3sc(C(=O)NCc4ccco4)cc23)cc1OC	0%	18%	0%	4%	-6%
Nc1nonc1-n1nnc(C(=O)N/N=C/c2ccccc2)c1CN1CCc2ccccc21	0%	10%	1%	0%	-7%
O=C(COC(=O)CNC(=O)C1CCCCC1)NC1CCCC1	.	-2%	0%	.	.
O=c1cc(C(Cl)(Cl)Cl)oc2c1ccc1ccccc12	-1%	21µM*	?	13µM*	-3%
CCCn1c(NC(=O)c2ccc([N+](=O)[O-])o2)nc2ccccc21	0%	1%	-11%	13µM*	.
Cn1c(SCc2ccc(F)cc2)nc2ccc(C(=O)NCc3cccc(Cl)c3)cc21	.	21µM*	-6%	0%	?
Cc1ccc2c(CC(=O)Nc3ccc(S(=O)(=O)N4CCCC(C)C4)cc3)coc2c1 (stereo unspecified)	.	21µM*	-8%	1%	-4%
O=C(N/N=C/c1ccc([N+](=O)[O-])s1)c1ccccc1	0%	23µM*	?	-2%	28%
CCN1CCN(CCCNC(=O)c2cc3c(=O)n(C)c4ccccc4c3s2)CC1	.	-22%	-1%	?	-12%
Cc1ccc2nc(N(CCCN(C)C)C(=O)c3ccc(S(=O)(=O)N4CCc5ccccc5C4)cc3)sc2c1	6%	21µM*	?	15%	24%
COc1ccc(C2C=C3CNS(=O)(=O)C3CC2OC(=O)c2cccc(C)c2)cc1 (stereo unspecified)	.	-9%	1%	.	.
CCN(c1ccccc1)S(=O)(=O)c1ccc(NC(=O)c2nc(S(C)(=O)=O)ncc2Cl)cc1	0%	21µM*	?	-3%	?
CCCn1c(/C=C/c2cc[n+](C)cc2)nc2ccccc21	-1%	12%	?	2%[9.22 µM]	3%
Cc1ccc(/C(=N/Nc2ncnc3ccccc23)C(=O)O)cc1	11µM*	?	0%	8%	-56%
COc1cc(C2CC(=O)N(Cc3ccc(F)cc3)c3ccccc3S2)cc(OC)c1OC (stereo unspecified)	.	16µM*	-20%	-3%	?
O=S(=O)(c1ccc2[nH]c3c(c2c1)CCCCC3)N1CCN(c2cccc(Cl)c2)CC1	.	?	-3%	1%	25%
CCOc1ccc(OCC)c(NC(=O)C2CCCN(S(=O)(=O)c3cc(Br)cc4c3N(C(=O)CC)CC4)C2)c1 (stereo unspecified)	.	-3%	-2%	0%	0%
CC1CCC/C=C/C(=O)c2c(O)cc(O)cc2CC(=O)O1 (stereo unspecified)	0%	5.8µM*	13µM*	-3%	?
CC(=O)c1c(C)[nH]c(C(=O)CN2CCN(S(=O)(=O)c3ccccc3F)CC2)c1C	0%	26µM*	-13%	6%	.
CCc1nnc(SC(CC)C(=O)NCCOC)c2cc3occc3n12 (stereo unspecified)	.	?	3%	?	?
CCOc1ccccc1OCCCC(=O)Nc1ccc(Cl)c(S(=O)(=O)N2CCOCC2)c1	0%	16µM*	-12%	4%	.
CC(OC(=O)c1cccn1C)C(=O)Nc1ccc2c(c1)OCO2 (stereo unspecified)	0%	26µM*	1%	2%	4%
Cc1cccc(NC(=O)CSc2nc3ccc(N4C(=O)c5ccccc5C4=O)cc3s2)c1C	0%	21µM*	?	0%	0%
N#Cc1ccc(CSc2nc3c(c(=O)[nH]2)CCCC3)cc1	.	?	-1%	0%	0%
SMILES	B2AR arrestin	Nrf2 block	A549 viability	Nrf2 ARE act	miR-21 act
Nc1nn(-c2ccccc2)c(N)c1N=Nc1ccc2c(c1)OCO2	0%	-10%	15µM*	-1%	-1%
COc1cccc(CNCCSc2nnnn2C)c1OCc1ccccc1F	.	?	-13%	4%	-1%
Cc1cccnc1NC(=S)NC(=O)c1cccs1	6%	?	-3%	10µM*	-46%
O=c1cc(-c2ccc(O)cc2)oc2c1ccc1ccccc12	0%	?	-8%	0%	.
Cc1ccc(NC(=O)c2ccc(=O)[nH]n2)cc1S(=O)(=O)Nc1ccccc1Cl	0%	-4%	-2%	0%	.
CCOc1ccc(S(=O)(=O)Nc2nc3ccccc3nc2Nc2ccc(OC)cc2)cc1	.	26µM*	-18%	0%	1%
O=C1COc2ccc(C(=O)COC(=O)/C=C/c3ccco3)cc2N1	0%	4%	-6%	2.2µM*	.
COc1ccc(CCNC(=O)c2ccc3c(c2)CCN3S(=O)(=O)c2ccc(C)cc2)cc1	.	?	0%	1%	12%
CCOP(=O)(OCC)c1nc(-c2ccc(Cl)cc2Cl)oc1N1CCCCC1	0%	21µM*	?	4%	-4%
Cn1cc(CN2CCCC(C(=O)Nc3cccc(-c4cc5ccccc5[nH]4)c3)C2)cn1 (stereo unspecified)	0%	23µM*	?	-1%	10%
COc1ccc(N/C=C2\C(=O)CCc3c2oc2cc(Cl)c(O)c(Cl)c32)cc1	-1%	0%	-3%	7.1µM*	-1%
Cc1ccccc1OCCCCn1c(CCNC(=O)C(C)(C)C)nc2ccccc21	.	23µM*	-25%	3%	14%
CNc1snc(C)c1C(=O)OCC(=O)c1ccc(OC)c(F)c1	-1%	11%	-4%	5%	.
COc1ccc(Nc2cc(C(=O)NCCCN3CCN(c4ccc(OC)cc4)CC3)c3ccccc3n2)cc1	.	.	?	-4%	?
O=C(N/N=C/c1cn[nH]c1-c1ccccc1)c1ccco1	-1%	6%	0%	8.9µM*	-20%
COc1ccc(/C=C/c2ccncc2)cc1	0%	?	-5%	3%	-52%
COc1cccc(CN(C)C(=O)c2cccc(S(=O)(=O)N3CCN(Cc4ccccc4)CC3)c2)c1OC	0%	10µM*	-17%	0%	.
C=C1C(=O)C2=CC1CCC(=O)C1(C)CCC(OC(C)=O)C(C)(C)C1CC2O (stereo unspecified)	.	15µM*	?	?	.
COc1cccc(NC(=S)NCCC(c2ccccc2)c2ccccc2)c1	0%	.	9%	1%	17%
O=C1CCc2cc([S+](=O)([O-])Nc3ccc(N[S+](=O)([O-])c4ccc5c(c4)CCC(=O)N5)cc3)ccc2N1	.	-17%	12%	.	.
COc1cccc(Sc2nc(N(C)C)ncc2S(=O)(=O)c2ccc(Cl)cc2)c1	.	-18%	-2%	.	.
N=c1oc2cc(O)ccc2cc1C(=O)Nc1ccccn1	0%	.	.	.	-14%
O=S(=O)(O)c1c(NS(=O)(=O)c2ccccc2)ccc2ccccc12	.	-6%	0%	.	.
O=C(CSc1ccc2c(c1)OCCO2)Nc1ccc2c(c1)OCO2	-1%	?	-2%	0%	-8%

Screening data: PubChem, National Center for Advancing Translational Sciences (NCATS)
